# A number with no mark means an inactive call. Where a call stands in place of a potency, no number is given. Active and inactive are the calls of the source. Calls follow the shape of the dose curve; as a rule, active = well fitted activation curve with a large enough effect in the repeat runs; inconclusive = weak or mixed curves; inactive = flat fitted curve, though single readings scatter.
# Assay: A CellTox Green Cytotoxicity Assay to monitor cytotoxicity in HepG2 cells - 0 hour (AID 1224882); also: nearly all actives have a fitted effect of over 35% in size
# Details: CellTox Green fluorescence; series mostly up to 76.8 µM
# Excerpt: National Center for Advancing Translational Sciences [NCATS]
# NIH Chemical Genomics Center [NCGC]
# U.S. Environmental Protection Agency [EPA]
# National Institutes of Environmental Health Sciences [NIEHS]
# National Toxicology Program [NTP]
# Cell-based models are critical for drug discovery. Determining the natural cytotoxic effects resulting from test compounds is an essential research activity. A CellTox Green Cytotoxicity Assay to monitor cytotoxicity in real time of continues cell culture during 40 hours of the compound treatment was used to screen Tox21 10K library compounds in HepG2 cells. CellTox Green Cytotoxicity Assay is a nonlytic, homogeneous, biofluorescent method to measure cytotoxicity in cell culture after experimental manipulation. The assay system uses a proprietary asymmetric cyanine dye that is excluded from viable cells but preferentially stains the dead cell's DNA. […] Viable cells produce no appreciable increases in fluorescence. Therefore, the fluorescence signal produced by the binding interaction with dead cell DNA is proportional to cytotoxicity.
# The mixture of HepG2 cell suspension and reagents were dispensed at 600cells/6 ul/well in 1536-well tissue culture treated black solid bottom plates using a Multidrop dispenser. After the assay plates were incubated at a 37 C/5% CO2 incubator for 5 hours, 23 nL of compounds dissolved in DMSO, positive and negative controls was transferred to the assay plate by a pintool work station. The plates were incubated at 37 C for 40 hours. The fluorescence intensity were measured at 0h, 8h, 16h, 24h, 32h and 40h time points using ViewLux plate reader during compound treatment.
# Potency is read from the fitted curve at half-maximal effect.
SMILES,Potency,cytotoxicity
CC1(C)[C@H](C(=O)OCc2cccc(Oc3ccccc3)c2)[C@@H]1C=C(Cl)Cl,inactive,
CCN(CC)c1ccc(C=O)c(O)c1,inactive,
Cc1ccc(Cl)c(N)c1Cl,inactive,
CCOc1ccc([N+](=O)[O-])cc1,inactive,
COc1c(Br)cc(Br)c(C)c1Br,inactive,
CN1CC[C@H](c2c(O)cc(O)c3c(=O)cc(-c4ccccc4Cl)oc23)[C@H](O)C1,inactive,
CC(C)C(=O)C(C)C,inactive,
CC(O)(c1ccc(Cl)cc1)c1ccc(Cl)cc1,inactive,
Nc1ccc(F)c([N+](=O)[O-])c1,inactive,
c1ccc2cc3c4ccccc4c4ccccc4c3cc2c1,inactive,
C/C(=C\c1ccc(C(=O)O)cc1)c1ccc2c(c1)C(C)(C)CCC2(C)C,inactive,
Nc1cccnc1N,inactive,
O=C1c2ccccc2C(=O)c2c(Cl)cccc21,inactive,
CN1CCN(CCCN2c3ccccc3Sc3ccc(Cl)cc32)CC1,inactive,
CCNc1nc(NC(C)(C)C)nc(OC)n1,inactive,
Clc1ccc2c(Cl)ccnc2c1,inactive,
CC(C)c1ccc2sc3ccccc3c(=O)c2c1,inactive,
C=C1C(CCl)(CCl)C2(Cl)C(Cl)C(Cl)C1(Cl)C2(Cl)Cl (stereo not given),inactive,
C=C[Si](C)(C)Cl,,-6.72% [at 6.97 µM]
CCOC(=O)[C@H](C)O,inactive,

SMILES,Potency,cytotoxicity
Nc1cc([N+](=O)[O-])cc(Cl)c1O,inactive,
CCOC(=O)C1=NN(c2ccc(Cl)cc2Cl)C(C)(C(=O)OCC)C1 (stereo not given),inactive,
Cc1ccc(S(=O)(=O)C(I)I)cc1,inactive,
CC1CCC(C(C)(C)O)CC1 (stereo not given),inactive,
SC1CCCCC1,inactive,
Cc1c[nH]c(=O)[nH]c1=O,inactive,
CC1=CC[C@@H](C(C)(C)O)CC1,inactive,
CN1CCN(CCCN2c3ccccc3Sc3ccc(C(F)(F)F)cc32)CC1,inactive,
Oc1cccc2c(O)cccc12,inactive,
Cc1cc(C)c(O)c(C(C)(C)C)c1,inactive,
O=C(Nc1ccccc1)c1cc(Cl)ccc1O,inactive,
Nc1cc([N+](=O)[O-])ccc1Cl,inactive,
COc1cc(OC)nc(NC(=O)NS(=O)(=O)Nc2ccccc2C(=O)N(C)C)n1,inactive,
COc1cc(/C=C/C(=O)CC(=O)/C=C/c2ccc(O)c(OC)c2)ccc1O,43.9 µM (active),
C=CC(C)(C)O,inactive,
O=C1CCC(=O)N1,inactive,
CCOC(=O)OC(=O)OCC,inactive,
Cc1ccc2sc3cccc(C)c3c2c1,inactive,
NCc1cccc(C2CCN(C(=O)c3ccc(C#Cc4ccccc4F)o3)CC2)c1,inactive,
CC(C)(C)c1ccc(OC2CCCCC2O)cc1 (stereo not given),inactive,

# — PubChem BioAssay (Tox21)
